Data on 40 sequences can be found in the OligoGym collection.
Note: reference of the scale not given here.

The first assay concerns the target RNF122. Kind of assay: pooled miR-30 sensor sort-seq; sequence = guide strand. To be noted: shRNA.
As to TATATCCGTATCGCTCACTCTG, the sensor-assay potency score (higher = more potent) was -0.842.

For the sequence TATCCGTATCGCTCACTCTGTG, the sensor-assay potency score (higher = more potent) was -0.565.

On to TTTGCTGATAAAATAGCAGCAG, for which the sensor-assay potency score (higher = more potent) was -0.0269.

In turn, TTTCACCAGACACTTGCGGTGA returned a sensor-assay potency score (higher = more potent) of -0.949.

In another assay the target is RNF125. The description is as above. The following applies: shRNA.
With TAGACTGGTAGCAATACAGGAA, the sensor-assay potency score (higher = more potent) was -0.258.

The sequence TACTTATCTATGTACTTCTGAC displayed a sensor-assay potency score (higher = more potent) of -0.698.

TTCTTGTAGTGGTCCATACTTA returned a sensor-assay potency score (higher = more potent) of -0.891.

TATCTATGTACTTCTGACAAGT came in with a sensor-assay potency score (higher = more potent) of -0.831.

With ATGTACTTCTGACAAGTCCGAA, the sensor-assay potency score (higher = more potent) was -1.03.

On to TGTACTTCTGACAAGTCCGAAT, for which the sensor-assay potency score (higher = more potent) was -0.85.

TTATCTATGTACTTCTGACAAG showed a sensor-assay potency score (higher = more potent) of -1.25.

On to TTGTTCTTTAGACTGGTAGCAA, for which the sensor-assay potency score (higher = more potent) is -0.126.

Turning to TAGTGGTCCATACTTATCTATG, the sensor-assay potency score (higher = more potent) was -1.8.

As to TTGTTGTTCTTTAGACTGGTAG, the sensor-assay potency score (higher = more potent) is -0.623.

Consider ATACTTATCTATGTACTTCTGA, for which the sensor-assay potency score (higher = more potent) stood at 0.546.

TTATACTCTGATTTCATTCTTT came in with a sensor-assay potency score (higher = more potent) of 0.204.

The next assay deals with RNF14. The description is as above. To be noted: shRNA.
For the sequence TTTATTAGCCTCATCCGCTTGC, the sensor-assay potency score (higher = more potent) turned out to be 0.884.

Turning to TTTCTGAGAACCAATCTTGAGC, the sensor-assay potency score (higher = more potent) is -0.733.

Turning to TTTGAGTTCTTCTCTAGCCACT, the sensor-assay potency score (higher = more potent) was -1.03.

TAAAACATGGTGAACCAGGGTC displayed a sensor-assay potency score (higher = more potent) of 0.147.

Turning to TCTAAATTCATCTCCATCGTAA, the sensor-assay potency score (higher = more potent) came out at 0.0572.

The sequence TTCTTCTCTAGCCACTCCTTAC showed a sensor-assay potency score (higher = more potent) of -0.95.

Regarding TCATCTTGTTACATCCGTCTAA, the sensor-assay potency score (higher = more potent) is 0.00357.

On to TATCGTCGTCAACATCCACAGC, for which the sensor-assay potency score (higher = more potent) is -0.981.

TTACTTTGTGTACTTGACGGAA: the sensor-assay potency score (higher = more potent) was -0.835.

Sequence AATATCGTCGTCAACATCCACA returned a sensor-assay potency score (higher = more potent) of -1.06.

In turn, ATGTCATCTTGTTACATCCGTC had a sensor-assay potency score (higher = more potent) of -0.926.

TATCTTGAAATTCTGTGGCAAA registered a sensor-assay potency score (higher = more potent) of -1.02.

The target of another assay is RNF157. The assay is described as above. To be noted: shRNA.
In turn, TTGTCTTTGGGAATGTAGCTGG returned a sensor-assay potency score (higher = more potent) of 0.177.

As to TACCATTCTGGAACTCTTCCGT, the sensor-assay potency score (higher = more potent) was determined as 0.188.

As for TTCCTCTTCATGCAGCACGGAA, the sensor-assay potency score (higher = more potent) is -1.64.

On to TTGAGTCAAACTTCTCTCCTCC, for which the sensor-assay potency score (higher = more potent) stood at 0.532.

With TACTTGTTTCTGTTTGAGGGGC, the sensor-assay potency score (higher = more potent) stood at 0.142.

Take TTGAGTCCCTGACTGCTGCTGT: the sensor-assay potency score (higher = more potent) was determined as 0.522.

Sequence TTGAGTTTGAGTCCCTGACTGC had a sensor-assay potency score (higher = more potent) of -0.461.

Regarding TTGTACTGCACAGTCTCCGACT, the sensor-assay potency score (higher = more potent) is -0.593.

TTTCGGATATTGACCAGGCTTC showed a sensor-assay potency score (higher = more potent) of -1.09.

As to TTCCTCAGCACATTTGACGAGC, the sensor-assay potency score (higher = more potent) was -0.263.

Turning to TAAGGAAACACAACTGGTCTGT, the sensor-assay potency score (higher = more potent) amounted to 0.685.

The sequence TTCAATTCCATAGATCTCCTGA returned a sensor-assay potency score (higher = more potent) of 0.823.
